Laboratory results from PubChem BioAssay (Tox21).
Several values for one entry are separate records, joined by “and”; a condition that tells them apart may be missing. Equal values may be shown once. Records with an inconclusive call do not appear. A call without a number means that no potency is given here. Activity calls are given as the source filed them. Unless noted, calls come from the whole dose curve; as a rule, active = well fitted cell-killing curve with a large enough effect in the repeat runs; inconclusive = weak or mixed curves, or effect the other way; inactive = no such curve, though single readings can be large or run the other way.

Experiment: qHTS assay to identify small molecule antagonists of the peroxisome proliferator-activated receptor gamma (PPARg) signaling pathway - cell viability counter screen (AID 743194); note: nearly all actives have a fitted effect of over 55% in size
Conditions: PPARg-bla HEK293H viability, CellTiter-Glo luminescence, 17 h, co-treated with 50 nM rosiglitazone; series mostly up to 62.6 µM
Summary of the method: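 Cytotoxicity counter screen in PPARg-bla HEK293H cells, same wells as reporter assay. Compounds plus 50 nM rosiglitazone (final) for 17 h at 37 C, then viability read by CellTiter-Glo luminescence.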
Potency is the fitted concentration of half-maximal effect.

| SMILES | Potency |
| --- | --- |
| Oc1cc(Cl)cc(Cl)c1Cl | inactive |
| OC[C@H]1O[C@H](O[C@H]2O[C@H](CO)[C@@H](O)[C@H](O)[C@H]2O)[C@H](O)[C@@H](O)[C@@H]1O | inactive |
| CN1CCN2c3ccccc3Cc3ccccc3C2C1 (centres undefined) | inactive |
| C/C=C/C=C/COC(=O)C(C)C | inactive |
| CCCCCC(C)OC(=O)COc1ccc(Cl)c2cccnc12 (centres undefined) | inactive |
| O=C1CCc2ccc(OCCCCN3CCN(c4cccc(Cl)c4Cl)CC3)cc2N1 | 15 µM (active) |
| CN(C)Cc1cc(C(C)(C)C)c(O)c(C(C)(C)C)c1 | inactive |
| Cc1cc(C(C)(C)C)cc(C)c1CC1=NCCN1 | inactive |
| Cc1cc(C)c(/C=C2\C(=O)Nc3ccccc32)[nH]1 | inactive |
| Cc1ccc(N/N=c2\c(=O)cc/c(=N\Nc3ccc(S(=O)(=O)O)cc3)c2=O)c(C)c1 | inactive |
| Nc1ccc(NCCO)c([N+](=O)[O-])c1 | inactive |
| O=C(c1ccc(O)c(O)c1)c1ccc(O)cc1O | inactive |
| CCOc1ccc2ccccc2c1C(=O)N[C@@H]1C(=O)N2[C@@H]1SC(C)(C)[C@@H]2C(=O)O | inactive |
| CC(C)CCOC(=O)/C=C/c1ccccc1 | inactive |
| C[C@H]1NCc2cc(-c3ccc4c(=O)c(C(=O)O)cn(C5CC5)c4c3OC(F)F)ccc21 | inactive |
| CCCCCCCCCCCCCCCC[N+](C)(C)CC | 17.4 µM (active) and 26.6 µM (active) |
| CN1CCCCC1CCN1c2ccccc2Sc2ccc(S(C)=O)cc21 (centres undefined) | inactive |

| SMILES | Potency |
| --- | --- |
| O=S(=O)(O)c1ccc(N=Nc2c(O)ccc3ccccc23)cc1 | inactive |
| CC[C@H](C)COC(=O)/C=C/c1ccc(N=Cc2ccc(OC)cc2)cc1 | inactive |
| O=c1c(O)c(-c2ccc(O)cc2O)oc2cc(O)cc(O)c12 | inactive |
| O=[N+]([O-])c1ccc(O)cc1C(F)(F)F | 38.9 µM (active) |
| COCCOc1cc2cc(C(=O)NC3CCN(C(C)C)CC3)n(CC(=O)Nc3ccc(Cl)cn3)c2cn1 | inactive |
| Cl[Si](Cl)(c1ccccc1)c1ccccc1 | inactive |
| CC(C)(C)c1ccc(C(O)CCCN2CCC(C(O)(c3ccccc3)c3ccccc3)CC2)cc1 (centres undefined) | 13.3 µM (active) |
| NC(=S)NC(N)=S | inactive |
| CCCCC/C=C\C/C=C\CCCCCCCC(=O)O | inactive |
| O=C(Nc1ccc2c(O)c(N=Nc3ccc(N=Nc4ccc(S(=O)(=O)O)cc4)cc3)c(S(=O)(=O)O)cc2c1)c1ccccc1 | inactive |
| O=C(O)c1cc(O)c2ccccc2c1O | 49 µM (active) |
| [Cu+] | inactive |
| Cc1cc(C(C)(C)C)c(O)c(C)c1Cn1c(=O)n(Cc2c(C)cc(C(C)(C)C)c(O)c2C)c(=O)n(Cc2c(C)cc(C(C)(C)C)c(O)c2C)c1=O | inactive |
| CC(N=C(NC#N)Nc1ccncc1)C(C)(C)C (centres undefined) | inactive |
| COc1cc(S(=O)(=O)O)c(C)cc1N=Nc1c(O)ccc2cc(S(=O)(=O)O)ccc12 | inactive |
| CCCCCCCCCCCCCC[N+](C)(C)Cc1ccccc1 | 22.2 µM (active) and 29.8 µM (active) |
| COc1cccc2c1C(=O)c1c(O)c3c(c(O)c1C2=O)C[C@@](O)(C(C)=O)C[C@@H]3O[C@H]1C[C@H](N)[C@H](O)[C@H](C)O1 | 34.9 µM (active) and 33.5 µM (active) |

Experiment: qHTS assay for small molecule agonists of the antioxidant response element (ARE) signaling pathway (AID 743202; active = well fitted activation curve with a large enough effect in the signal ratio in the repeat runs, not every such curve was filed as active; the % refers to the signal ratio)
Conditions: HepG2 ARE-bla reporter, beta-lactamase FRET, 16 h; series mostly up to 73.3 µM
Summary of the method: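 ARE-bla HepG2 cells (beta-lactamase reporter under the antioxidant response element), plated 5 hours, then exposed to compounds 16 hours at 37 C. LiveBLAzer B/G FRET substrate added for 2 hours at room temperature; fluorescence intensity read.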

| SMILES | Potency |
| --- | --- |
| Oc1cc(Cl)cc(Cl)c1Cl | 62.6 µM (active) |
| OC[C@H]1O[C@H](O[C@H]2O[C@H](CO)[C@@H](O)[C@H](O)[C@H]2O)[C@H](O)[C@@H](O)[C@@H]1O | inactive |
| C/C=C/C=C/COC(=O)C(C)C | 61.1 µM (active) |
| CCCCCC(C)OC(=O)COc1ccc(Cl)c2cccnc12 (centres undefined) | inactive |
| CN(C)Cc1cc(C(C)(C)C)c(O)c(C(C)(C)C)c1 | 27.3 µM (active) |
| Cc1cc(C(C)(C)C)cc(C)c1CC1=NCCN1 | inactive |
| Cc1ccc(N/N=c2\c(=O)cc/c(=N\Nc3ccc(S(=O)(=O)O)cc3)c2=O)c(C)c1 | inactive |
| CCOc1ccc2ccccc2c1C(=O)N[C@@H]1C(=O)N2[C@@H]1SC(C)(C)[C@@H]2C(=O)O | 4.73 µM (active) |
| C[C@H]1NCc2cc(-c3ccc4c(=O)c(C(=O)O)cn(C5CC5)c4c3OC(F)F)ccc21 | inactive |
| CN1CCCCC1CCN1c2ccccc2Sc2ccc(S(C)=O)cc21 (centres undefined) | inactive |
| COCCOc1cc2cc(C(=O)NC3CCN(C(C)C)CC3)n(CC(=O)Nc3ccc(Cl)cn3)c2cn1 | inactive |
| Cl[Si](Cl)(c1ccccc1)c1ccccc1 | inactive |
| NC(=S)NC(N)=S | inactive |
| CCCCC/C=C\C/C=C\CCCCCCCC(=O)O | 61.1 µM (active) |
| Cc1cc(C(C)(C)C)c(O)c(C)c1Cn1c(=O)n(Cc2c(C)cc(C(C)(C)C)c(O)c2C)c(=O)n(Cc2c(C)cc(C(C)(C)C)c(O)c2C)c1=O | inactive |
| COc1cc(S(=O)(=O)O)c(C)cc1N=Nc1c(O)ccc2cc(S(=O)(=O)O)ccc12 | inactive |

Experiment: qHTS assay for small molecule agonists of the antioxidant response element (ARE) signaling pathway - cell viability counter screen (AID 743203; calls by dose curve; note: nearly all actives have a fitted effect of over 55% in size)
Conditions: ARE-bla HepG2 viability, CellTiter-Glo luminescence, 16 h; series mostly up to 73.3 µM
Summary of the method: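 Following 16 hrs of compound treatment at 37C, HepG2 cells with an ARE-controlled beta-lactamase gene were lysed with CellTiter-Glo. Luminescence was read after 30 min at room temperature.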

| SMILES | Potency |
| --- | --- |
| Oc1cc(Cl)cc(Cl)c1Cl | inactive |
| CN1CCN2c3ccccc3Cc3ccccc3C2C1 (centres undefined) | inactive |
| C/C=C/C=C/COC(=O)C(C)C | inactive |
| CCCCCC(C)OC(=O)COc1ccc(Cl)c2cccnc12 (centres undefined) | inactive |
| O=C1CCc2ccc(OCCCCN3CCN(c4cccc(Cl)c4Cl)CC3)cc2N1 | 16.8 µM (active) |
| CN(C)Cc1cc(C(C)(C)C)c(O)c(C(C)(C)C)c1 | inactive |
| CN1CCC[C@@H]1CCO[C@](C)(c1ccccc1)c1ccc(Cl)cc1 | 29.8 µM (active) |
| Cc1ccc(N/N=c2\c(=O)cc/c(=N\Nc3ccc(S(=O)(=O)O)cc3)c2=O)c(C)c1 | inactive |
| Nc1ccc(NCCO)c([N+](=O)[O-])c1 | inactive |
| CCOc1ccc2ccccc2c1C(=O)N[C@@H]1C(=O)N2[C@@H]1SC(C)(C)[C@@H]2C(=O)O | inactive |
| CC(C)CCOC(=O)/C=C/c1ccccc1 | inactive |
| C[C@H]1NCc2cc(-c3ccc4c(=O)c(C(=O)O)cn(C5CC5)c4c3OC(F)F)ccc21 | inactive |
| CCCCCCCCCCCCCCCC[N+](C)(C)CC | 54.6 µM (active) |
| CN1CCCCC1CCN1c2ccccc2Sc2ccc(S(C)=O)cc21 (centres undefined) | inactive |
| CC[C@H](C)COC(=O)/C=C/c1ccc(N=Cc2ccc(OC)cc2)cc1 | inactive |
| O=c1c(O)c(-c2ccc(O)cc2O)oc2cc(O)cc(O)c12 | inactive |
| COCCOc1cc2cc(C(=O)NC3CCN(C(C)C)CC3)n(CC(=O)Nc3ccc(Cl)cn3)c2cn1 | inactive |
| Cl[Si](Cl)(c1ccccc1)c1ccccc1 | inactive |
| CC(C)(C)c1ccc(C(O)CCCN2CCC(C(O)(c3ccccc3)c3ccccc3)CC2)cc1 (centres undefined) | 11.9 µM (active) |
| NC(=S)NC(N)=S | inactive |
| CCCCC/C=C\C/C=C\CCCCCCCC(=O)O | inactive |
| O=C(Nc1ccc2c(O)c(N=Nc3ccc(N=Nc4ccc(S(=O)(=O)O)cc4)cc3)c(S(=O)(=O)O)cc2c1)c1ccccc1 | inactive |
| O=C(O)c1cc(O)c2ccccc2c1O | 30.6 µM (active) |
| [Cu+] | inactive |
| Cc1cc(C(C)(C)C)c(O)c(C)c1Cn1c(=O)n(Cc2c(C)cc(C(C)(C)C)c(O)c2C)c(=O)n(Cc2c(C)cc(C(C)(C)C)c(O)c2C)c1=O | inactive |
| CCOC(=O)c1ccc(C2CCC(NC[C@H](O)COc3ccc(O)c(NS(C)(=O)=O)c3)CC2)cc1 (some centres undefined) | 50.2 µM (active) |
| CC(N=C(NC#N)Nc1ccncc1)C(C)(C)C (centres undefined) | inactive |
| COc1cc(S(=O)(=O)O)c(C)cc1N=Nc1c(O)ccc2cc(S(=O)(=O)O)ccc12 | inactive |
| CCCCCCCCCCCCCC[N+](C)(C)Cc1ccccc1 | 69.6 µM (active) |
